Measured values: PubChem BioAssay AID1159580 (chemical genetic matrix, 2015)
The campaign covered roughly 5,500 compounds. About 2,000 (36%) were called active. Another 18% or so got no clear call; they are omitted. Rule as the data show it: active = normalized growth mostly below about 0.91 (no sharp cut-off); inconclusive = no clear call, values can overlap the other calls; inactive = mostly above about 0.92. The list shows a part of the results.

Assay: chemical genetic growth profiling, strain panel (AID 1159580);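 also: tested at 20 µM; growth read once vehicle control cultures reached saturation at 30 °C; 1 = growth at the plate median or of vehicle wells; lower values mean less growth of the strain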
Details: growth OD

Measured: normalized growth

Cc1[nH]c2ccccc2c1CN(C)C
inactive: S. cerevisiae deletion strains, locus YJR075W, strain HOC1, active compounds read low 1.03 | S. cerevisiae deletion strains, locus YKL009W, strain mrt4, active compounds read low 0.974 | S. cerevisiae deletion strains, locus YKL068W, active compounds read low 1.01 | S. cerevisiae deletion strains, locus YKL085W, strain MDH1 (second series), active compounds read low 0.997 | S. cerevisiae deletion strains, locus YKL085W, strain MDH1, active compounds read low 0.997 | S. cerevisiae deletion strains, locus YKL160W, strain elf1, active compounds read low 1.01 | S. cerevisiae deletion strains, locus YKL190W, strain CNB1, active compounds read low 1.02 | S. cerevisiae deletion strains, locus YKR001C, strain vps1, active compounds read low 1.01 | S. cerevisiae deletion strains, locus YKR026C, strain gcn3, active compounds read low 1.02 | S. cerevisiae deletion strains, locus YKR091W, strain srl3, active compounds read low 1.01 | S. cerevisiae deletion strains, locus YLL001W, strain dnm1, active compounds read low 1.01 | S. cerevisiae deletion strains, locus YLL026W, active compounds read low 1.02 | S. cerevisiae deletion strains, locus YLL041C, strain sdh2, active compounds read low 1.01 | S. cerevisiae deletion strains, locus YLR027C, strain aat2, active compounds read low 1.01 | S. cerevisiae deletion strains, locus YLR039C, strain RIC1, active compounds read low 1.1 | S. cerevisiae deletion strains, locus YLR058C, strain SHM2, active compounds read low 1.03 | S. cerevisiae deletion strains, locus YLR102C, strain apc9, active compounds read low 1 | S. cerevisiae deletion strains, locus YLR113W, strain HOG1, active compounds read low 1 | S. cerevisiae deletion strains, locus YLR221C, strain rsa3, active compounds read low 1.01 | S. cerevisiae deletion strains, locus YLR258W, strain gsy2, active compounds read low 1 | S. cerevisiae deletion strains, locus YLR262C, strain YPT6 (second series), active compounds read low 1.01 | S. cerevisiae deletion strains, locus YLR262C, strain YPT6, active compounds read low 1.05 | S. cerevisiae deletion strains, locus YLR268W, strain sec22, active compounds read low 0.979 | S. cerevisiae deletion strains, locus YLR320W, strain mms22, active compounds read low 1.04 | S. cerevisiae deletion strains, locus YLR330W, strain CHS5, active compounds read low 1 | S. cerevisiae deletion strains, locus YLR342W, strain FKS1 (second series), active compounds read low 1.02 | S. cerevisiae deletion strains, locus YLR342W, strain FKS1, active compounds read low 1.01 | S. cerevisiae deletion strains, locus YLR357W, strain rsc2, active compounds read low 1 | S. cerevisiae deletion strains, locus YLR370C, strain arc18, active compounds read low 1.03 | S. cerevisiae deletion strains, locus YLR371W, strain rom2, active compounds read low 1.01 | S. cerevisiae deletion strains, locus YLR384C, strain iki3, active compounds read low 1.03 | S. cerevisiae deletion strains, locus YLR418C, strain cdc73, active compounds read low 0.983 | S. cerevisiae deletion strains, locus YML016C, strain PPZ1, active compounds read low 0.996 | S. cerevisiae deletion strains, locus YML032C, strain rad52, active compounds read low 0.981 | S. cerevisiae deletion strains, locus YML120C, strain ndi1, active compounds read low 1.01 | S. cerevisiae deletion strains, locus YML124C, strain tub3, active compounds read low 0.991 | S. cerevisiae deletion strains, locus YMR058W, strain fet3, active compounds read low 1.02 | S. cerevisiae deletion strains, locus YMR078C, strain ctf18, active compounds read low 0.991 | S. cerevisiae deletion strains, locus YMR125W, strain sto1, active compounds read low 1.01 | S. cerevisiae deletion strains, locus YMR129W, active compounds read low 1.02 | S. cerevisiae deletion strains, locus YMR205C, strain PFK2, active compounds read low 1.06 | S. cerevisiae deletion strains, locus YMR223W, strain ubp8, active compounds read low 0.977 | S. cerevisiae deletion strains, locus YMR231W, strain pep5, active compounds read low 1.02 | S. cerevisiae deletion strains, locus YMR263W, strain SAP30, active compounds read low 1.02 | S. cerevisiae deletion strains, locus YMR307W, strain GAS1, active compounds read low 1.15 | S. cerevisiae deletion strains, locus YNL067W, strain RPL9B, active compounds read low 1.02 | S. cerevisiae deletion strains, locus YNL071W, strain lat1, active compounds read low 1.01 | S. cerevisiae deletion strains, locus YNL128W, strain TEP1, active compounds read low 1 | S. cerevisiae deletion strains, locus YNL183C, strain NPR1, active compounds read low 0.94 | S. cerevisiae deletion strains, locus YNL209W, strain ssb2, active compounds read low 1.04 | S. cerevisiae deletion strains, locus YNL233W, strain BNI4, active compounds read low 1.05 | S. cerevisiae deletion strains, locus YNL248C, strain rpa49, active compounds read low 1.02 | S. cerevisiae deletion strains, locus YNL250W, strain rad50, active compounds read low 0.98 | S. cerevisiae deletion strains, locus YNL271C, strain bni1, active compounds read low 0.995 | S. cerevisiae deletion strains, locus YNL298W, strain CLA4, active compounds read low 0.985 | S. cerevisiae deletion strains, locus YNL307C, strain MCK1, active compounds read low 1 | S. cerevisiae deletion strains, locus YNL322C, strain KRE1 (second series), active compounds read low 1.02 | S. cerevisiae deletion strains, locus YNR049C, strain mso1, active compounds read low 1.03 | S. cerevisiae deletion strains, locus YNR052C, strain pop2, active compounds read low 0.994 | S. cerevisiae deletion strains, locus YOL012C, strain htz1 1.39 | S. cerevisiae deletion strains, locus YOL147C, strain pex11, active compounds read low 0.993 | S. cerevisiae deletion strains, locus YOR001W, strain rrp6, active compounds read low 1.02 | S. cerevisiae deletion strains, locus YOR061W, strain CKA2, active compounds read low 1.02 | S. cerevisiae deletion strains, locus YOR069W, strain VPS5, active compounds read low 0.995 | S. cerevisiae deletion strains, locus YOR070C, strain gyp1, active compounds read low 1.02 | S. cerevisiae deletion strains, locus YOR080W, strain dia2, active compounds read low 1.03 | S. cerevisiae deletion strains, locus YOR083W, strain WHI5, active compounds read low 1.01 | S. cerevisiae deletion strains, locus YOR106W, strain vam3, active compounds read low 1.04 | S. cerevisiae deletion strains, locus YOR136W, strain idh2, active compounds read low 0.975 | S. cerevisiae deletion strains, locus YOR144C, strain elg1, active compounds read low 0.999 | S. cerevisiae deletion strains, locus YOR184W, strain ser1, active compounds read low 1.02 | S. cerevisiae deletion strains, locus YOR231W, strain MKK1, active compounds read low 0.987 | S. cerevisiae deletion strains, locus YOR265W, strain rbl2, active compounds read low 1.02 | S. cerevisiae deletion strains, locus YOR270C, strain vph1, active compounds read low 1.07 | S. cerevisiae deletion strains, locus YOR290C, strain snf2, active compounds read low 1.01 | S. cerevisiae deletion strains, locus YOR316C, strain cot1, active compounds read low 0.992 | S. cerevisiae deletion strains, locus YPL051W, strain arl3, active compounds read low 1.03 | S. cerevisiae deletion strains, locus YPL055C, strain LGE1, active compounds read low 1.06 | S. cerevisiae deletion strains, locus YPL078C, strain atp4, active compounds read low 1 | S. cerevisiae deletion strains, locus YPL106C, strain sse1, active compounds read low 1.04 | S. cerevisiae deletion strains, locus YPL240C, strain hsp82, active compounds read low 1.01 | S. cerevisiae deletion strains, locus YPL256C, strain CLN2, active compounds read low 0.991 | S. cerevisiae deletion strains, locus YPR119W, strain clb2, active compounds read low 0.992 | S. cerevisiae deletion strains, locus YPR141C, strain kar3, active compounds read low 1 | S. cerevisiae deletion strains, locus YPR163C, strain tif3, active compounds read low 0.996 | S. cerevisiae deletion strains, locus YPR167C, strain met16, active compounds read low 0.988 | S. cerevisiae deletion strains, strain wtn01, active compounds read low 0.966 | S. cerevisiae strains, strain wild type, active compounds read low 1.03
